Assay results as given in the supplement of paper PMC6555819.

Columns and labels:
Experiment in all cases: PBM binding z-score (relative to random genomic background probes); higher = stronger binding; sequences stand for … in GC…GCGATTGACAGCGTAGAATGAAGG
[1] = system: FXR:RXRa (NR concentration 270 nM, RXRa partner concentration 90 nM)
How it was run: (§1)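 For binding z-scores, the reference was random background probes on custom Agilent 4×180K protein-binding microarrays. These arrays were incubated 1 h with ligand-free nuclear receptor dimers in PBS pH 7.4, 2% milk, 0.02% Triton X-100, 1 mM DTT, 0.2 mg/mL BSA and 0.4 mg/ml salmon testes DNA. Fluorescence was scanned after antibody detection of each partner (one per run) and regression-normalized.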

[2] = system: LXRa:RXRa (NR concentration 270 nM, RXRa partner concentration 90 nM)
How it was run: as §1

[3] = system: LXRa homodimer (NR concentration 270 nM)
How it was run: as §1

[4] = system: LXRb:RXRa (NR concentration 270 nM, RXRa partner concentration 90 nM)
How it was run: as §1

[5] = system: LXRb homodimer (NR concentration 270 nM)
How it was run: as §1

[6] = system: PPARa:RXRa (NR concentration 270 nM, RXRa partner concentration 90 nM)
How it was run: as §1

[7] = system: PPARg:RXRa (NR concentration 180 nM, RXRa partner concentration 90 nM)
How it was run: as §1

[8] = system: PPARg:RXRa 270nM:90nM, anti-RXR (NR concentration 270 nM, RXRa partner concentration 90 nM)
How it was run: as §1

[9] = system: PPARg:RXRa 30nM:10nM, anti-RXR (NR concentration 30 nM, RXRa partner concentration 10 nM)
How it was run: as §1

[10] = system: PPARg:RXRa 90nM:30nM, anti-RXR (NR concentration 90 nM, RXRa partner concentration 30 nM)
How it was run: as §1

Sequence | PBM binding z-score [1] | PBM binding z-score [2] | PBM binding z-score [3] | PBM binding z-score [4] | PBM binding z-score [5] | PBM binding z-score [6] | PBM binding z-score [7] | PBM binding z-score [8] | PBM binding z-score [9] | PBM binding z-score [10]
CTACCAAGGTTAACAAGGTCGTTGATTACTATTC | 2.61 | 3.3 | 1.09 | 2.89 | 0.472 | 3.28 | 1.03 | 1.76 | 0.841 | 1.46
CCTACTGGGCCACGAAATGTCATTGATTCAGTGA | -0.161 | -0.0585 | -0.34 | -0.341 | -0.393 | 0.653 | 1.58 | 1.24 | -0.144 | 0.475
TCGATTAGGTTAGTCGGGGCATTCAGCCAACATA | 0.428 | 0.421 | -0.073 | 0.839 | -0.164 | 0.801 | -0.279 | 1.29 | 2.61 | 1.79
ATCTCTAGGTCACCAAGTTCAGTGAATGCCGAAC | 4.67 | 5.17 | 4.93 | 3.52 | 2.23 | 4.74 | 7.04 | 6.1 | 3.59 | 5.18
ATCTCTAGATAAGACTCAGTTCAGTGAAGAACGC | -0.0405 | -0.109 | 0.034 | -0.147 | 0.392 | -0.438 | 0.0934 | -0.337 | 0.0965 | 0.00622
AGTCATAGTTCAGGACGAGGTAACGTAAAGCACG | 1.09 | 1.13 | -0.0495 | 0.662 | 0.0216 | 1.54 | 1.53 | 1.53 | 0.782 | 0.867
CCTAGCAGGCCAGGGTCACACAAGCATTTCGCTT | 2.57 | 2.38 | -0.252 | 2.77 | -0.795 | 4 | 2.01 | 2.57 | 0.18 | 1.59
TCTACTAGGTCAACGATGGTCAGCTAATCTGCTA | 3.61 | 3.2 | 0.626 | 2.29 | 0.75 | 4.36 | 6.19 | 6.03 | 4.97 | 5.88
CCTTACGGGTCACTGACAGGTTATTGCATTTGGA | 5.44 | 4.13 | 0.625 | 3.78 | 0.134 | 5.14 | 4.45 | 4.46 | 1.42 | 2.91
GCTAGTTGGTCAGTAAACGGTCACACACCGGTCG | -0.00893 | 0.121 | 0.352 | -0.139 | -0.393 | 0.395 | 0.552 | -0.0958 | -0.311 | 0.18
ATCGAAAGGTCGACGAGGTGAGCATACACCGTTT | 4.55 | 3.16 | 0.0611 | 2.6 | 0.486 | 4.14 | 2.93 | 3.33 | 0.968 | 2.23
ACTATTAGTTGACTTCGGGCAACCGATACGACGC | 0.0947 | 0.0355 | 0.567 | 0.0208 | 0.752 | -0.237 | 0.757 | 0.358 | 0.0391 | 0.162
ACTAGTTCGTCAGCTGAGGTCACACACAATTCGG | 3.55 | 3.53 | 2.68 | 4.09 | 0.796 | 4.03 | 1.75 | 2.28 | 0.594 | 1.5
ATGCCAAGGTGATCGTGAGGTCGTTGATACTAAC | 1.44 | 0.89 | 0.206 | 0.945 | -0.844 | 1.55 | 0.467 | 0.399 | -0.303 | 0.00157
TTACCGAGGTGAGCTGAGGTCGTTGATCCAACTC | 1.71 | 1.73 | -0.575 | 1.16 | -0.881 | 2.03 | 0.345 | 0.915 | -0.318 | 0.221
TCTATTAGTTGAGTAGGGCAACCGAAACAGCGGA | 0.117 | -0.0688 | -0.201 | 0.0431 | 0.0555 | 0.964 | 0.351 | 1.65 | 3.14 | 2.23
CCTCGGAGGACAACAAGAGGTCAGAGCTGCCAGA | 2.12 | 3.5 | 3.68 | 2.35 | -0.358 | 2.82 | 1.01 | 1.62 | -0.0713 | 0.904
GCAAGCAGGCCATTTGGGTCACTCAATGACGGGC | 0.00635 | -0.402 | -0.429 | -0.137 | -0.801 | 1.34 | 0.661 | 0.661 | -0.408 | 0.131
ACTAGCAGGCCAAGTTTGGGTCACCCAAACAAAG | 0.488 | 0.347 | -0.356 | 0.836 | -0.589 | 1.98 | 0.125 | 0.213 | -0.577 | -0.0867
TCTAGCAGGCCAGAGGGGCACTCAAGAGGTACGG | -0.239 | -0.393 | -0.689 | -0.334 | -0.644 | 0.22 | 0.662 | 1.41 | 1.64 | 1.51
AGAATGAGGTTGAGATCAGGGAAACAGAATACAT | 0.277 | 0.207 | -0.104 | 0.224 | -0.585 | 0.66 | 0.524 | 0.227 | 0.329 | 0.246
CGTCCAGGGTCAAAGGTCAGTGAAGAGATGACGG | 7.97 | 6.14 | 1.67 | 6.18 | 0.58 | 7.21 | 10.5 | 8.6 | 7.61 | 8.6
ATCTCTAGGTAAAGTTAAGTGAAAGATCGATAGA | 0.787 | 0.68 | 0.216 | 0.185 | 0.709 | 0.332 | 0.903 | 1.19 | 0.64 | 1.04
ATCTCTAGGTAAAGTTCAGTTAAAGATCGATAGA | 1.31 | 2.28 | 1.98 | 1.67 | 1.22 | 2.39 | 3.27 | 4.32 | 2.38 | 3.95
